Assay results taken from PubChem BioAssay AID1159580 (chemical genetic matrix, 2015).
“And” between values parts separate entries of the source, which are not always exact repeats. Equal entries are not always repeated. The whole screen tested about 5,500 compounds, of which about 2,000 (36%) were called active. Another 18% or so got no clear call; they are omitted. Rule as the data show it: active = normalized growth mostly below about 0.91 (no sharp cut-off); inconclusive = no clear call, values can overlap the other calls; inactive = mostly above about 0.92. Some of the results follow.

Assay: chemical genetic growth profiling, strain panel (AID 1159580);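 also: tested at 20 µM; growth read once vehicle control cultures reached saturation at 30 °C; 1 = growth at the plate median or of vehicle wells; lower values mean less growth of the strain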
Conditions: growth OD

Measured: normalized growth

CC(=O)O[C@@H]1CC2C(C)(C)C(=O)C=C[C@]2(C)C2CC[C@]3(C)C(=CC(=O)O[C@H]3c3ccoc3)[C@@]21C (stereo partly drawn)
inactive: S. cerevisiae deletion strains, locus YAL013W, strain DEP1, stronger effect = lower value 0.996 | S. cerevisiae deletion strains, locus YAL021C, strain ccr4, stronger effect = lower value 1.01 | S. cerevisiae deletion strains, locus YAL026C, strain drs2, stronger effect = lower value 1.01 | S. cerevisiae deletion strains, locus YAL030W, strain snc1, stronger effect = lower value 1 | S. cerevisiae deletion strains, locus YBL061C, strain skt5, stronger effect = lower value 1.03 | S. cerevisiae deletion strains, locus YBR009C, strain hhf1, stronger effect = lower value 1.01 | S. cerevisiae deletion strains, locus YBR021W, strain FUR4, stronger effect = lower value 0.988 | S. cerevisiae deletion strains, locus YBR023C, strain chs3, stronger effect = lower value 1 | S. cerevisiae deletion strains, locus YBR171W, strain sec66, stronger effect = lower value 1.01 | S. cerevisiae deletion strains, locus YBR229C, strain ROT2, stronger effect = lower value 0.941 | S. cerevisiae deletion strains, locus YBR231C, strain swc5, stronger effect = lower value 0.998 | S. cerevisiae deletion strains, locus YBR279W, strain paf1, stronger effect = lower value 1.01 | S. cerevisiae deletion strains, locus YCL011C, strain gbp2, stronger effect = lower value 0.993 | S. cerevisiae deletion strains, locus YCL016C, strain dcc1, stronger effect = lower value 1.01 | S. cerevisiae deletion strains, locus YCL029C, strain bik1, stronger effect = lower value 0.977 | S. cerevisiae deletion strains, locus YCL069W, strain vba3, stronger effect = lower value 1 | S. cerevisiae deletion strains, locus YCR088W, strain abp1, stronger effect = lower value 1.01 | S. cerevisiae deletion strains, locus YDL005C, strain med2, stronger effect = lower value 0.995 | S. cerevisiae deletion strains, locus YDL035C, strain GPR1, stronger effect = lower value 0.964 | S. cerevisiae deletion strains, locus YDL040C, strain nat1, stronger effect = lower value 1 | S. cerevisiae deletion strains, locus YDL074C, strain BRE1, stronger effect = lower value 0.979 | S. cerevisiae deletion strains, locus YDL101C, strain DUN1, stronger effect = lower value 1 | S. cerevisiae deletion strains, locus YDL185W, strain tfp1, stronger effect = lower value 0.959 | S. cerevisiae deletion strains, locus YDL192W, strain arf1, stronger effect = lower value 0.978 | S. cerevisiae deletion strains, locus YDR001C, strain nth1, stronger effect = lower value 1.01 | S. cerevisiae deletion strains, locus YDR069C, strain doa4, stronger effect = lower value 1.02 | S. cerevisiae deletion strains, locus YDR101C, strain arx1, stronger effect = lower value 0.956 | S. cerevisiae deletion strains, locus YDR137W, strain rgp1, stronger effect = lower value 1.05 | S. cerevisiae deletion strains, locus YDR159W, strain sac3, stronger effect = lower value 1.01 | S. cerevisiae deletion strains, locus YDR162C, strain NBP2, stronger effect = lower value 0.988 | S. cerevisiae deletion strains, locus YDR195W, strain ref2 0.968 | S. cerevisiae deletion strains, locus YDR297W, strain sur2, stronger effect = lower value 0.992 | S. cerevisiae deletion strains, locus YDR318W, strain mcm21, stronger effect = lower value 0.983 | S. cerevisiae deletion strains, locus YDR334W, strain swr1, stronger effect = lower value 1.01 | S. cerevisiae deletion strains, locus YDR335W, strain msn5, stronger effect = lower value 1.01 | S. cerevisiae deletion strains, locus YDR388W, stronger effect = lower value 0.983 | S. cerevisiae deletion strains, locus YDR392W, strain spt3, stronger effect = lower value 1.01 | S. cerevisiae deletion strains, locus YDR502C, strain sam2, stronger effect = lower value 1.02 | S. cerevisiae deletion strains, locus YEL003W, strain gim4, stronger effect = lower value 1.01 | S. cerevisiae deletion strains, locus YEL037C, strain rad23, stronger effect = lower value 1 | S. cerevisiae deletion strains, locus YEL061C, strain CIN8 (second series), stronger effect = lower value 1.01 | S. cerevisiae deletion strains, locus YER015W, strain faa2, stronger effect = lower value 1.01 | S. cerevisiae deletion strains, locus YER016W, strain bim1, stronger effect = lower value 1.01 | S. cerevisiae deletion strains, locus YER110C, stronger effect = lower value 0.966 | S. cerevisiae deletion strains, locus YER111C, strain swi4, stronger effect = lower value 1.01 | S. cerevisiae deletion strains, locus YER155C, strain BEM2 (second series), stronger effect = lower value 1 | S. cerevisiae deletion strains, locus YER155C, strain BEM2, stronger effect = lower value 0.989 | S. cerevisiae deletion strains, locus YER167W, strain BCK2, stronger effect = lower value 0.975 | S. cerevisiae deletion strains, locus YFR010W, strain ubp6, stronger effect = lower value 1.01 | S. cerevisiae deletion strains, locus YGL078C, strain dbp3, stronger effect = lower value 1.02 | S. cerevisiae deletion strains, locus YGL086W, strain mad1, stronger effect = lower value 0.992 | S. cerevisiae deletion strains, locus YGL167C, strain pmr1, stronger effect = lower value 1 | S. cerevisiae deletion strains, locus YGL173C, strain kem1, stronger effect = lower value 1 | S. cerevisiae deletion strains, locus YGL227W, strain vid30, stronger effect = lower value 1.01 | S. cerevisiae deletion strains, locus YGL240W, strain doc1, stronger effect = lower value 1 | S. cerevisiae deletion strains, locus YGL248W, strain PDE1, stronger effect = lower value 1.01 | S. cerevisiae deletion strains, locus YGL253W, strain hxk2, stronger effect = lower value 0.998 | S. cerevisiae deletion strains, locus YGR135W, strain pre9, stronger effect = lower value 1.1 | S. cerevisiae deletion strains, locus YGR252W, strain gcn5, stronger effect = lower value 1.04 | S. cerevisiae deletion strains, locus YHR013C, strain ard1, stronger effect = lower value 0.988 | S. cerevisiae deletion strains, locus YHR027C, strain rpn1, stronger effect = lower value 0.993 | S. cerevisiae deletion strains, locus YHR030C, strain SLT2, stronger effect = lower value 1.02 | S. cerevisiae deletion strains, locus YHR079C, strain IRE1 (second series), stronger effect = lower value 0.982 | S. cerevisiae deletion strains, locus YHR079C, strain IRE1, stronger effect = lower value 0.997 | S. cerevisiae deletion strains, locus YHR094C, strain hxt1, stronger effect = lower value 0.969 | S. cerevisiae deletion strains, locus YHR129C, strain ARP1, stronger effect = lower value 0.993 | S. cerevisiae deletion strains, locus YHR142W, strain chs7, stronger effect = lower value 1.04 | S. cerevisiae deletion strains, locus YHR200W, strain rpn10, stronger effect = lower value 0.994 | S. cerevisiae deletion strains, locus YIL066C, strain RNR3, stronger effect = lower value 0.956 | S. cerevisiae deletion strains, locus YIL073C, strain SPO22, stronger effect = lower value 0.989 | S. cerevisiae deletion strains, locus YIL125W, strain kgd1, stronger effect = lower value 0.981 | S. cerevisiae deletion strains, locus YIR030C, strain dcg1, stronger effect = lower value 0.987 | S. cerevisiae deletion strains, locus YJL092W, strain hpr5, stronger effect = lower value 1 | S. cerevisiae deletion strains, locus YJL095W, strain BCK1 (second series), stronger effect = lower value 0.999 | S. cerevisiae deletion strains, locus YJL095W, strain BCK1, stronger effect = lower value 1.06 and 1.03 | S. cerevisiae deletion strains, locus YJL115W, strain asf1, stronger effect = lower value 1 | S. cerevisiae deletion strains, locus YJL129C, strain trk1, stronger effect = lower value 1.02 | S. cerevisiae deletion strains, locus YJL134W, strain LCB3, stronger effect = lower value 0.97 | S. cerevisiae deletion strains, locus YJL154C, strain vps35, stronger effect = lower value 1 | S. cerevisiae deletion strains, locus YJL164C, strain tpk1, stronger effect = lower value 1 | S. cerevisiae deletion strains, locus YJL166W, strain qcr8, stronger effect = lower value 1 | S. cerevisiae deletion strains, locus YJL168C, strain set2, stronger effect = lower value 0.995 | S. cerevisiae deletion strains, locus YJL187C, strain SWE1 (second series), stronger effect = lower value 1.03 | S. cerevisiae deletion strains, locus YJR066W, strain TOR1, stronger effect = lower value 0.96 | S. cerevisiae deletion strains, locus YKL009W, strain mrt4, stronger effect = lower value 0.986 | S. cerevisiae deletion strains, locus YKL068W, stronger effect = lower value 0.992 | S. cerevisiae deletion strains, locus YKL085W, strain MDH1 (second series), stronger effect = lower value 0.996 | S. cerevisiae deletion strains, locus YKL085W, strain MDH1, stronger effect = lower value 0.996 | S. cerevisiae deletion strains, locus YKL160W, strain elf1, stronger effect = lower value 1.01 | S. cerevisiae deletion strains, locus YKR001C, strain vps1, stronger effect = lower value 0.985 | S. cerevisiae deletion strains, locus YKR026C, strain gcn3, stronger effect = lower value 1.01 | S. cerevisiae deletion strains, locus YKR091W, strain srl3, stronger effect = lower value 1 | S. cerevisiae deletion strains, locus YLL001W, strain dnm1, stronger effect = lower value 1.01 | S. cerevisiae deletion strains, locus YLL026W, stronger effect = lower value 1.02 | S. cerevisiae deletion strains, locus YLL041C, strain sdh2, stronger effect = lower value 1.02 | S. cerevisiae deletion strains, locus YLR027C, strain aat2, stronger effect = lower value 1.01 | S. cerevisiae deletion strains, locus YLR039C, strain RIC1, stronger effect = lower value 0.971 | S. cerevisiae deletion strains, locus YLR058C, strain SHM2, stronger effect = lower value 0.981 | S. cerevisiae deletion strains, locus YLR102C, strain apc9, stronger effect = lower value 0.974 | S. cerevisiae deletion strains, locus YLR113W, strain HOG1, stronger effect = lower value 0.962 | S. cerevisiae deletion strains, locus YLR221C, strain rsa3, stronger effect = lower value 1 | S. cerevisiae deletion strains, locus YLR258W, strain gsy2, stronger effect = lower value 1 | S. cerevisiae deletion strains, locus YLR262C, strain YPT6 (second series), stronger effect = lower value 1.01 | S. cerevisiae deletion strains, locus YLR268W, strain sec22, stronger effect = lower value 0.964 | S. cerevisiae deletion strains, locus YLR320W, strain mms22, stronger effect = lower value 1.01 | S. cerevisiae deletion strains, locus YLR342W, strain FKS1 (second series), stronger effect = lower value 1 | S. cerevisiae deletion strains, locus YLR342W, strain FKS1, stronger effect = lower value 0.999 | S. cerevisiae deletion strains, locus YLR357W, strain rsc2, stronger effect = lower value 1.03 | S. cerevisiae deletion strains, locus YLR370C, strain arc18, stronger effect = lower value 1.02 | S. cerevisiae deletion strains, locus YLR371W, strain rom2, stronger effect = lower value 0.967 | S. cerevisiae deletion strains, locus YLR384C, strain iki3, stronger effect = lower value 1.02 | S. cerevisiae deletion strains, locus YLR418C, strain cdc73, stronger effect = lower value 1.04 | S. cerevisiae deletion strains, locus YML016C, strain PPZ1, stronger effect = lower value 0.973 | S. cerevisiae deletion strains, locus YML032C, strain rad52, stronger effect = lower value 0.966 | S. cerevisiae deletion strains, locus YML120C, strain ndi1, stronger effect = lower value 0.993 | S. cerevisiae deletion strains, locus YML124C, strain tub3, stronger effect = lower value 0.989 | S. cerevisiae deletion strains, locus YMR058W, strain fet3, stronger effect = lower value 1 | S. cerevisiae deletion strains, locus YMR078C, strain ctf18, stronger effect = lower value 0.983 | S. cerevisiae deletion strains, locus YMR125W, strain sto1, stronger effect = lower value 0.999 | S. cerevisiae deletion strains, locus YMR129W, stronger effect = lower value 1 | S. cerevisiae deletion strains, locus YMR205C, strain PFK2, stronger effect = lower value 1 | S. cerevisiae deletion strains, locus YMR223W, strain ubp8, stronger effect = lower value 1.01 | S. cerevisiae deletion strains, locus YMR231W, strain pep5, stronger effect = lower value 1.01 | S. cerevisiae deletion strains, locus YMR307W, strain GAS1, stronger effect = lower value 0.896 | S. cerevisiae deletion strains, locus YNL067W, strain RPL9B, stronger effect = lower value 1.04 | S. cerevisiae deletion strains, locus YNL071W, strain lat1, stronger effect = lower value 1.01 | S. cerevisiae deletion strains, locus YNL153C, strain GIM3, stronger effect = lower value 1.02 | S. cerevisiae deletion strains, locus YNL183C, strain NPR1, stronger effect = lower value 0.993 | S. cerevisiae deletion strains, locus YNL209W, strain ssb2, stronger effect = lower value 0.991 | S. cerevisiae deletion strains, locus YNL233W, strain BNI4, stronger effect = lower value 1.02 | S. cerevisiae deletion strains, locus YNL248C, strain rpa49, stronger effect = lower value 1.02 | S. cerevisiae deletion strains, locus YNL250W, strain rad50, stronger effect = lower value 0.994 | S. cerevisiae deletion strains, locus YNL271C, strain bni1, stronger effect = lower value 0.988 | S. cerevisiae deletion strains, locus YNL298W, strain CLA4, stronger effect = lower value 0.963 | S. cerevisiae deletion strains, locus YNL307C, strain MCK1, stronger effect = lower value 0.991 | S. cerevisiae deletion strains, locus YNL322C, strain KRE1 (second series), stronger effect = lower value 1 | S. cerevisiae deletion strains, locus YNR049C, strain mso1, stronger effect = lower value 1.02 | S. cerevisiae deletion strains, locus YNR052C, strain pop2, stronger effect = lower value 1.02 | S. cerevisiae deletion strains, locus YOL006C, strain TOP1, stronger effect = lower value 0.97 | S. cerevisiae deletion strains, locus YOL012C, strain htz1 0.746 | S. cerevisiae deletion strains, locus YOL147C, strain pex11, stronger effect = lower value 0.982 | S. cerevisiae deletion strains, locus YOR001W, strain rrp6, stronger effect = lower value 1.01 | S. cerevisiae deletion strains, locus YOR061W, strain CKA2, stronger effect = lower value 0.948 | S. cerevisiae deletion strains, locus YOR069W, strain VPS5, stronger effect = lower value 0.992 | S. cerevisiae deletion strains, locus YOR070C, strain gyp1, stronger effect = lower value 1.02 | S. cerevisiae deletion strains, locus YOR080W, strain dia2, stronger effect = lower value 0.995 | S. cerevisiae deletion strains, locus YOR083W, strain WHI5, stronger effect = lower value 1 | S. cerevisiae deletion strains, locus YOR106W, strain vam3, stronger effect = lower value 1.01 | S. cerevisiae deletion strains, locus YOR136W, strain idh2, stronger effect = lower value 0.986 | S. cerevisiae deletion strains, locus YOR144C, strain elg1, stronger effect = lower value 0.979 | S. cerevisiae deletion strains, locus YOR184W, strain ser1, stronger effect = lower value 0.935 | S. cerevisiae deletion strains, locus YOR231W, strain MKK1, stronger effect = lower value 1.03 | S. cerevisiae deletion strains, locus YOR265W, strain rbl2, stronger effect = lower value 1.03 | S. cerevisiae deletion strains, locus YOR270C, strain vph1, stronger effect = lower value 1.07 | S. cerevisiae deletion strains, locus YOR290C, strain snf2, stronger effect = lower value 0.996 | S. cerevisiae deletion strains, locus YOR316C, strain cot1, stronger effect = lower value 0.981 | S. cerevisiae deletion strains, locus YPL051W, strain arl3, stronger effect = lower value 1.01 | S. cerevisiae deletion strains, locus YPL078C, strain atp4, stronger effect = lower value 1 | S. cerevisiae deletion strains, locus YPL106C, strain sse1, stronger effect = lower value 0.986 | S. cerevisiae deletion strains, locus YPL240C, strain hsp82, stronger effect = lower value 1 | S. cerevisiae deletion strains, locus YPL241C, strain CIN2, stronger effect = lower value 0.981 | S. cerevisiae deletion strains, locus YPL256C, strain CLN2, stronger effect = lower value 1 | S. cerevisiae deletion strains, locus YPR119W, strain clb2, stronger effect = lower value 0.988 | S. cerevisiae deletion strains, locus YPR141C, strain kar3, stronger effect = lower value 0.992 | S. cerevisiae deletion strains, locus YPR163C, strain tif3, stronger effect = lower value 0.971 | S. cerevisiae deletion strains, locus YPR167C, strain met16, stronger effect = lower value 0.997 | S. cerevisiae deletion strains, strain wtn01, stronger effect = lower value 0.961 | S. cerevisiae strains, strain wild type, stronger effect = lower value 0.97
